From PubChem BioAssay (NCI)
Several values for one entry are separate records, joined by “and”; a condition that tells them apart may be missing. Equal entries are not always repeated. This is part of a sample that, as a whole, favours compounds with a hit. Of some 79,000 tested, about 15% had one in any assay. A structure can be active in one record and inactive in another. Activity calls are given as the source filed them. Rule as the data show it: active = growth inhibition above about 70%; inactive = the rest.

Tests used:
[1] = NCI Yeast Anticancer Drug Screen. Data for the wt1 strain (AID 149);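 also: 0% = growth of vehicle-treated wt1 cultures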; settings: S. cerevisiae wt1 strain (SPY 50644) growth inhibition, stronger effect = higher value
Method in brief: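 The wt1 strain was treated with compounds, and growth was compared with vehicle-treated cultures to give inhibition.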

[2] = NCI Yeast Anticancer Drug Screen. Data for the rad50EPP+ strain (AID 151);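 also: 0% = growth of vehicle-treated control cultures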; settings: S. cerevisiae rad50 mutant strain, stronger effect = higher value
Method in brief: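 One strain with a rad50 alteration (rad50EPP+) was compound-treated, its growth then compared to that of vehicle controls.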

[3] = NCI Yeast Anticancer Drug Screen. Data for the mgt1 strain (AID 153); settings: S. cerevisiae mgt1 mutant growth inhibition, stronger effect = higher value
Method in brief: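 After exposure of the mgt1 yeast mutant to compound, growth was measured and reported as inhibition compared with vehicle controls.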

[4] = NCI Yeast Anticancer Drug Screen. Data for the rad50 strain (AID 155);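 also: 0% = growth of vehicle-only cultures of the same strain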; settings: S. cerevisiae rad50 strain growth inhibition, stronger effect = higher value
Method in brief: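 Cells are treated with compound, grown, and their growth is then scored against vehicle-only cultures of the same repair-deficient yeast strain.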

[5] = NCI Yeast Anticancer Drug Screen. Data for the mec2-1 strain (AID 157); settings: S. cerevisiae mec2-1 strain, stronger effect = higher value
Method in brief: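 Test agents were screened against the mec2-1 yeast strain, with defined DNA repair or cell cycle alteration. Growth was scored as inhibition against vehicle-only controls.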

[6] = NCI Yeast Anticancer Drug Screen. Data for the rad14 strain (AID 159);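 also: 0% = growth of vehicle-treated control cultures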; settings: S. cerevisiae rad14 strain growth inhibition, stronger effect = higher value
Method in brief: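 Readout: yeast growth inhibition, referenced to vehicle-only cultures. Strain bears a defined alteration in DNA damage repair.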

[7] = NCI Yeast Anticancer Drug Screen. Data for the sgs1 mgt1 strain (AID 161);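 also: 0% = growth of cultures given vehicle only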; settings: S. cerevisiae sgs1 mgt1 strain, stronger effect = higher value
Method in brief: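 Test agents were incubated with a DNA-repair-mutant yeast strain. Growth was then read and compared against vehicle-treated controls.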

[8] = NCI Yeast Anticancer Drug Screen. Data for the CLN2oe strain (AID 163);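 also: 0% = growth of vehicle-only control cultures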; settings: S. cerevisiae CLN2oe strain, stronger effect = higher value
Method in brief: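 Here, growth inhibition in a cell-cycle-altered yeast strain after compound exposure was quantified against vehicle control growth.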

[9] = NCI Yeast Anticancer Drug Screen. Data for the cln2 rad14 strain (AID 165);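 also: 0% = growth equal to vehicle treated cultures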; settings: S. cerevisiae cln2 rad14 strain, stronger effect = higher value
Method in brief: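 Growth of compound-exposed yeast (cln2 rad14 genotype) measured and expressed as inhibition relative to vehicle.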

[10] = NCI Yeast Anticancer Drug Screen. Data for the bub3 strain (AID 167); settings: S. cerevisiae bub3 mutant strain, stronger effect = higher value
Method in brief: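 Part of a panel of yeast mutants defective in DNA damage repair or cell cycle regulation. Each strain is grown with compound, and inhibition is calculated relative to solvent-treated cultures.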

[11] = NCI Yeast Anticancer Drug Screen. Data for the wt2 strain (AID 169);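 also: 0% = growth of vehicle-treated yeast cultures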; settings: S. cerevisiae wt2 strain growth inhibition, stronger effect = higher value
Method in brief: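 Genetically defined yeast strains from a DNA-repair/cell-cycle panel were used. Compound-exposed yeast growth was measured, and the inhibition was calculated relative to vehicle treatment.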

[12] = NCI Yeast Anticancer Drug Screen. Data for the mlh1 strain (AID 171);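 also: 0% = growth of vehicle-treated control cultures of the same strain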; settings: S. cerevisiae mlh1 strain growth inhibition, stronger effect = higher value
Method in brief: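 Here the genetically defined yeast mutant is grown with each compound, and the extent to which its growth falls below that of vehicle-exposed cells is reported.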

[13] = NCI Yeast Anticancer Drug Screen. Data for the sgs1 strain (AID 173);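 also: 0% = growth of vehicle-only control cultures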; settings: S. cerevisiae sgs1 mutant, stronger effect = higher value
Method in brief: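 Relative growth inhibition, referenced to vehicle, was determined in a yeast strain with a defined alteration affecting DNA damage repair or cell cycle control after compound exposure.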

[14] = NCI Yeast Anticancer Drug Screen. Data for the mlh1 rad18 strain (AID 175); settings: S. cerevisiae mlh1 rad18 strain growth inhibition, stronger effect = higher value
Method in brief: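 In this whole-cell yeast screen, a strain with altered DNA damage repair is challenged with compound, and its growth is measured against matched vehicle-treated controls.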

[15] = NCI Yeast Anticancer Drug Screen. Data for the rad18 strain (AID 177); settings: S. cerevisiae rad18 mutant growth inhibition, stronger effect = higher value
Method in brief: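 Screen uses a yeast strain with a defined lesion in DNA damage repair; compound effect is read as loss of growth compared to untreated vehicle cultures.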

[16] = NCI Yeast Anticancer Drug Screen. Data for the rad52 strain (AID 147);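 also: 0% = growth of vehicle-treated control cultures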; settings: S. cerevisiae rad52 mutant growth inhibition, stronger effect = higher value
Method in brief: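 Measured: yeast growth inhibition. System: strain with a defined DNA damage repair alteration. Reference: vehicle-treated control cultures.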

[17] = at 5.0 µM (retest, dose inferred, filed as 0.5)
[18] = at 50.0 µM (retest, dose inferred, filed as 5.0)

Measured: growth inhibition

O=Cc1ccc(C(F)(F)F)cc1.[C-]#[O+].[C-]#[O+].[C-]#[O+].[Cr]
active: [4]; [18] 75% | [7]; [18] 81% | [7]; at 50.0 µM 78.5% | [14]; [18] 78%
inactive: [1]; at 1.2 µM 0% | [1]; at 3.7 µM 2% | [1]; at 11.0 µM 8% | [1]; at 33.0 µM 15% | [1]; at 100.0 µM 17% | [2]; at 1.2 µM 12% | [2]; at 3.7 µM 20% | [2]; at 11.0 µM 37% | [2]; at 33.0 µM 46% | [2]; at 100.0 µM 33% | [3]; at 1.2 µM 1% | [3]; at 3.7 µM 1% | [3]; at 11.0 µM 20% | [3]; at 33.0 µM 11% | [3]; at 100.0 µM 17% | [4]; at 1.2 µM 6% | [4]; at 3.7 µM 11% | [4]; [17] 3% | [4]; at 11.0 µM 23% | [4]; at 33.0 µM 38% | [4]; at 50.0 µM 67.8% | [4]; at 100.0 µM 40% | [5]; at 1.2 µM 5% | [5]; at 3.7 µM 2% | [5]; [17] -7% | [5]; at 11.0 µM 5% | [5]; at 33.0 µM 8% | [5]; [18] 47% | [5]; at 50.0 µM 61.6% | [5]; at 100.0 µM 14% | [6]; at 1.2 µM 6% | [6]; at 3.7 µM 8% | [6]; at 11.0 µM 15% | [6]; at 33.0 µM 30% | [6]; at 100.0 µM 30% | [7]; [17] -18% | [8]; at 1.2 µM 0% | [8]; at 3.7 µM -2% | [8]; at 11.0 µM 2% | [8]; at 33.0 µM 15% | [8]; at 100.0 µM 23% | [9]; [17] -15% | [9]; [18] 58% | [9]; at 50.0 µM 63.6% | [10]; at 1.2 µM -7% | [10]; at 3.7 µM -1% | [10]; [17] -18% | [10]; at 11.0 µM 12% | [10]; at 33.0 µM 21% | [10]; [18] -7% | [10]; at 50.0 µM 66.2% | [10]; at 100.0 µM 31% | [11]; at 1.2 µM 3% | [11]; at 3.7 µM 8% | [11]; at 11.0 µM 23% | [11]; at 33.0 µM 39% | [11]; at 100.0 µM 33% | [12]; at 1.2 µM -1% | [12]; at 3.7 µM -4% | [12]; at 11.0 µM 7% | [12]; at 33.0 µM 8% | [12]; at 100.0 µM 7% | [13]; at 1.2 µM 12% | [13]; at 3.7 µM 11% | [13]; at 11.0 µM 40% | [13]; at 33.0 µM 62% | [13]; at 100.0 µM 64% | [14]; [17] 11% | [14]; at 50.0 µM 63.3% | [15]; at 1.2 µM 1% | [15]; at 3.7 µM 3% | [15]; at 11.0 µM 20% | [15]; at 33.0 µM 40% | [15]; at 100.0 µM 62%

O=C(O)C1C2c3ccccc3C(c3ccccc32)C1C(=O)O (stereo unspecified)
71.2% (active) and -29.5% (inactive): [10]; at 50.0 µM
inactive: [16]; at 1.2 µM -1% | [16]; at 3.7 µM -1% | [16]; at 11.0 µM 2% | [16]; at 33.0 µM 0% | [16]; at 100.0 µM 11% | [2]; at 1.2 µM -4% | [2]; at 3.7 µM -3% | [2]; at 11.0 µM 2% | [2]; at 33.0 µM -3% | [2]; at 100.0 µM -4% | [3]; at 1.2 µM -3% | [3]; at 3.7 µM -2% | [3]; at 11.0 µM -2% | [3]; at 33.0 µM -2% | [3]; at 100.0 µM 0% | [4]; at 1.2 µM 0% | [4]; at 3.7 µM 4% | [4]; [17] 7% | [4]; at 11.0 µM 4% | [4]; at 33.0 µM 3% | [4]; [18] 47% | [4]; at 50.0 µM 52.6% and -32.8% | [4]; at 100.0 µM 12% | [5]; at 1.2 µM -2% | [5]; at 3.7 µM -5% | [5]; [17] -7% | [5]; at 11.0 µM -3% | [5]; at 33.0 µM -2% | [5]; [18] -1% | [5]; at 100.0 µM -1% | [7]; [17] -5% | [7]; [18] 16% | [7]; at 50.0 µM 52.7% and -33% | [8]; at 1.2 µM -4% | [8]; at 3.7 µM 2% | [8]; at 11.0 µM -4% | [8]; at 33.0 µM -3% | [8]; at 100.0 µM 1% | [9]; [17] 3% | [9]; [18] 10% | [9]; at 50.0 µM 25% and 11.1% | [10]; at 1.2 µM -4% | [10]; at 3.7 µM -3% | [10]; [17] 2% | [10]; at 11.0 µM -5% | [10]; at 33.0 µM -2% | [10]; [18] 17% | [10]; at 100.0 µM -2% | [11]; at 1.2 µM 0% | [11]; at 3.7 µM -10% | [11]; at 11.0 µM 5% | [11]; at 33.0 µM -1% | [11]; at 100.0 µM -16% | [12]; at 1.2 µM -4% | [12]; at 3.7 µM -4% | [12]; at 11.0 µM -1% | [12]; at 33.0 µM -4% | [12]; at 100.0 µM 1% | [13]; at 1.2 µM -12% | [13]; at 3.7 µM -22% | [13]; at 11.0 µM -3% | [13]; at 33.0 µM 5% | [13]; at 100.0 µM 12% | [14]; [17] 3% | [14]; [18] 69% | [14]; at 50.0 µM 37.1% and -42.5% | [15]; at 1.2 µM -4% | [15]; at 3.7 µM -2% | [15]; at 11.0 µM -1% | [15]; at 33.0 µM -2% | [15]; at 100.0 µM 6%
86.6% (active) and -20.4% (inactive): [5]; at 50.0 µM
